The values below come from PubChem BioAssay (NCATS).

This assay in a line: qHTS drug screen for cell cycle checkpoint inhibitors in PARPi-resistant BRCA-mutant ovarian cancer cell lines. (AID 1963452). The note with it: PEO1/OlaR viability, CellTiter-Glo luminescence, 96 h; measured here: PEO4 Z-AUC; stronger effect = lower value. The method in brief:
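PEO1, PEO4 and PEO1/OlaR ovarian cancer cells, 600 per well, exposed 96 h at 37C to a dilution series. Viability read by CellTiter-Glo luminescence, normalized to DMSO and empty wells; activity summarized as Z-AUC.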
(In general: qHTS replaces the single test concentration by a dilution series.)
`CCn1c(-c2nonc2N)nc2c(C#CC(C)(C)O)ncc(OC[C@H]3CCCNC3)c21`: the Z-AUC was 1.41.
Turning to `CCC(=O)N[C@H]1CC[C@H](C(=O)N(C)c2ccc(-c3nc4ccccc4o3)cc2)C1`, the Z-AUC is 0.214.
For `OC[C@H](Cc1ccccc1)Nc1nc(Oc2ccc3c(c2)CCC3)nc2c1ncn2Cc1ccc(-c2ccccc2)cc1`, the Z-AUC amounted to 0.323.
For `O=C(Nc1ccc(F)c(C(F)(F)F)c1)Nc1nnc(-c2ccncc2)s1`, the Z-AUC is -0.018.
Consider `Nc1ncnc2nc(-c3ccc(N4CCOCC4)nc3)cc(-c3cccc(Br)c3)c12`, for which the Z-AUC amounted to 0.514.
For the compound `COc1ccc(CCN2CCN(CCCc3ccccc3)CC2)cc1OC`, the Z-AUC is -0.419.
As to `CN([C@@H](Cc1ccc(OS(=O)(=O)c2cccc3cnccc23)cc1)C(=O)N1CCN(c2ccccc2)CC1)S(=O)(=O)c1cccc2cnccc12`, the Z-AUC came to 1.7.
In the case of `Cc1cc([C@@H](C)Nc2ccccc2C(=O)O)c2nc(N3CCOCC3)cc(=O)n2c1`, the Z-AUC amounted to 0.854.
For `COc1ccc(C2=N[C@H](c3ccc(Cl)cc3)[C@H](c3ccc(Cl)cc3)N2C(=O)N2CCNC(=O)C2)c(OC(C)C)c1`, the Z-AUC turned out to be 1.13.
Regarding `CC1(C)Cc2c(-c3ccccc3)c(-c3ccc(Cl)cc3)c(CC(=O)O)n2C1`, the Z-AUC amounted to 0.66.
The value for `Cc1ccc(NC(=O)c2cccc(C(C)(C)C#N)c2)cc1Nc1ccc2ncn(C)c(=O)c2c1` was 0.24; that for `COc1cc2nccc(Oc3ccc(NC(=O)NC4CC4)c(Cl)c3)c2cc1C(N)=O` was 0.0753.
As to `CC1(C)CNc2cc(NC(=O)c3cccnc3NCc3ccncc3)ccc21`, the Z-AUC turned out to be 0.272.
As to `CCc1cc(Nc2nccc(-c3c(-c4ccc(OC)c(C(=O)Nc5c(F)cccc5F)c4)nc4ccccn34)n2)c(OC)cc1N1CCC(N2CCN(S(C)(=O)=O)CC2)CC1`, the Z-AUC is -0.933.
For the compound `COc1cc(F)c(F)c(Nc2ccc(I)cc2F)c1NS(=O)(=O)C1(C[C@H](O)CO)CC1`, the Z-AUC is -1.19.
In the case of `CCCS(=O)(=O)Nc1ccc(F)c(C(=O)c2c[nH]c3ncc(Cl)cc23)c1F`, the Z-AUC was found to be 0.927.
As for `Cc1c(CCOc2ccc(C(=O)O)cc2)c2cc(Cl)ccc2n1C(c1ccccc1)c1ccccc1`, the Z-AUC stood at 0.896.
For `C[C@]1(c2nc3c(C(N)=O)cccc3[nH]2)CCCN1`, the Z-AUC was found to be 0.314.
As to `COCCNCCCn1c(C(=O)CF)c(-c2ccc(C)cc2)c2c(N)ncnc21`, the Z-AUC was 1.22.
The value for `COc1ccc(-c2ccc3c(N4CCOCC4)nc(N4C[C@@H](C)O[C@@H](C)C4)nc3n2)cc1CO` was 1.19; that for `CNCc1ccc(-c2[nH]c3cc(F)cc4c3c2CCNC4=O)cc1` was 0.848; that for `CCN(c1ccccc1)c1cc(NC)[n+](C)c(C)n1` was 1.04.
For `C/C(=C\C(=O)Nc1ccccc1C(=O)O)c1ccc2ccccc2c1`, the Z-AUC was 0.827.
Consider `C[C@H](NC(=O)Cc1cc(F)cc(F)c1)C(=O)N[C@@H]1C(=O)N(C)c2ccccc2-c2ccccc21`, for which the Z-AUC was -0.563.
The value for `CN(C(=O)c1ccc(F)cc1C(F)(F)F)C1CCN(c2nnc(-c3ccnn3C)c3ccccc23)CC1` was -0.538; that for `CO[C@@H]1[C@H](N(C)C(=O)c2ccccc2)C[C@H]2O[C@]1(C)n1c3ccccc3c3c4c(c5c6ccccc6n2c5c31)C(=O)NC4` was -1.21; that for `Cc1cccc(-c2nn(C(=S)Nc3ccccc3)cc2-c2ccnc3ccccc23)n1` was 0.406.
Take `C[C@]12CCC(=O)C=C1CC[C@@H]1[C@@H]2[C@@H](O)C[C@@]2(C)[C@H]1CC[C@]2(O)C(=O)CO`: the Z-AUC is -0.19.
The value for `COc1ccc(COc2cc3oc(=O)c4cc(C(C)O)ccc4c3cc2OC)cc1` (stereo not drawn) was 1.09.
For `CS(=O)(=O)c1ccc(C(=O)Nc2ccc(Cl)c(-c3ccccn3)c2)c(Cl)c1`, the Z-AUC is -0.353.
Consider `CCOc1cc(N2CCC(O)CC2)ccc1Nc1ncc2c(n1)N(C)c1ccccc1C(=O)N2C`, for which the Z-AUC is 0.379.
`CCC(C)(C)C(=O)O[C@H]1C[C@@H](C)C=C2C=C[C@H](C)[C@H](CC[C@@H]3C[C@@H](O)CC(=O)O3)[C@H]21`: the Z-AUC was determined as 2.06.
Consider `CC[C@H](Nc1ncnc2nc[nH]c12)c1nc2cccc(F)c2c(=O)n1-c1ccccc1`, for which the Z-AUC turned out to be 0.476.
